Experiment [1] is described as follows: ATG_XTT_Cytotoxicity: Cytotoxicity Assessment in the Attagene TRANS-FACTORIAL HepG2 Assay (AID 2283584).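 On AC50: XTT signal for cell number as viability in transfected HepG2 cells; cells exposed to compound for 24 h before reading; active means loss of viability signal versus DMSO baseline.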 The method, boiled down: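 HepG2 cells transiently transfected with GAL4-UAS multiple reporter units, dosed 24 h; cytotoxicity read by XTT as loss of signal versus DMSO baseline.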
Experiment [2] in a line: TOX21_p53_BLA_p2_viability: Viability Assessment in the Tox21 HCT-116 p53 Agonism Beta-lactamase Assay, Phase 2 (AID 2283591).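 Further: actives lower the ATP signal meaning cytotoxicity.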 The method, boiled down:
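HCT116 p53-bla cells, 4000/well, dosed after 5 h plating (217-fold dilution of DMSO stocks) and incubated 16 h at 37C. Viability taken as cellular ATP by CellTiter-Glo luminescence after 30 min RT; signal loss marks cytotoxicity.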

Experiment [3] concerns the target Cellular tumor antigen p53 (Homo sapiens) (UniProt P04637). In words: TOX21_p53_BLA_p2_ratio: Tox21 HCT-116 p53 Agonism Beta-lactamase Assay, Ratio, Phase 2 (AID 2283592). The method, boiled down:
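First, HCT116 reporter cells settle for 5 h at 37C. Next, DMSO compound solutions are pinned in (217-fold dilution) and left 16 h. Finally, CCF4-AM substrate is loaded 2 h at room temperature and the 460/530 nm ratio read.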

Experiment [4] can be described thus: TOX21_p53_BLA_p3_viability: Viability Assessment in the Tox21 HCT-116 p53 Agonism Beta-lactamase Assay, Phase 3 (AID 2283593).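 Further: cells exposed to compound for 16 h before reading.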 Summed up: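 HCT116 cells, 4000/well, dosed 5 h after plating by pin transfer (217-fold dilution from DMSO stock) and incubated 16 h at 37C, 5% CO2. Viability read as ATP luminescence with CellTiter-Glo after 30 min at room temperature.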

In experiment [5] the target is Cellular tumor antigen p53 (Homo sapiens) (UniProt P04637). In words: TOX21_p53_BLA_p3_ratio: Tox21 HCT-116 p53 Agonism Beta-lactamase Assay, Ratio, Phase 3 (AID 2283596). The method, boiled down:
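Cells were seeded at 4000/well, rested 5 h at 37C, then dosed with DMSO compound solutions (217-fold dilution) for 16 h. CCF4-AM substrate was loaded for 2 h at room temperature, and the 460/530 nm emission ratio was fitted for gain of signal versus DMSO.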

A short description of experiment [6]: TOX21_p53_BLA_p4_viability: Viability Assessment in the Tox21 HCT-116 p53 Agonism Beta-lactamase Assay, Phase 4 (AID 2283597).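 Further: hits lower the luminescence signal meaning cytotoxicity.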 Summed up: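 4000 HCT116 cells per well; 5 h attachment; compounds from DMSO, 217-fold dilution; 16 h at 37C. Then CCF4-AM, 2 h RT, followed by CellTiter-Glo, 30 min RT, luminescence. Decrease = cytotoxicity.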
In experiment [7] the target is Cellular tumor antigen p53 (Homo sapiens) (UniProt P04637). In words: TOX21_p53_BLA_p5_ratio: Tox21 HCT-116 p53 Agonism Beta-lactamase Assay, Ratio, Phase 5 (AID 2283599). Summed up:
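HCT-116 p53-bla cells (4000/well) plated 5 h, dosed with compound (217-fold DMSO dilution) for 16 h at 37 C; CCF4-AM substrate 2 h at room temperature. Activity is the 460/530 nm emission ratio (405 nm excitation), fitted in gain-of-signal direction versus DMSO.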

For experiment [8] the target is unchanged. In words: TOX21_p53_BLA_p4_ratio: Tox21 HCT-116 p53 Agonism Beta-lactamase Assay, Ratio, Phase 4 (AID 2283601). The method, boiled down:
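HCT-116 p53 beta-lactamase reporter cells (4000/well) preincubated 5 h, then compound (217-fold dilution of DMSO stock) for 16 h at 37C. CCF4-AM substrate added 2 h at room temperature; 460/530 nm emission ratio fitted upward versus DMSO.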

Experiment [9] in a line: TOX21_p53_BLA_p5_viability: Viability Assessment in the Tox21 HCT-116 p53 Agonism Beta-lactamase Assay, Phase 5 (AID 2283600). Summed up:
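Decreased CellTiter-Glo luminescence denotes lost viability. Exposure: 16 h at 37C, 5% CO2, with compounds from DMSO stocks diluted 217-fold in wells of 4000 cells.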

This note sets out measurements from PubChem BioAssay (EPA / NIEHS).

“And” between values parts separate entries of the source, which are not always exact repeats. Equal values may be shown once. Records with an inconclusive call do not appear. Some compounds were tested as several samples or in several runs, with calls that do not always agree. The source made the active and inactive calls. How the source made its calls: active means hit-call score of the fitted dose curve at least 0.9, where 1 is the maximum; inconclusive means response in the unintended direction; inactive means score below 0.9.

Cellular tumor antigen p53 (Homo sapiens), sequence (P04637 whole entry, looked up): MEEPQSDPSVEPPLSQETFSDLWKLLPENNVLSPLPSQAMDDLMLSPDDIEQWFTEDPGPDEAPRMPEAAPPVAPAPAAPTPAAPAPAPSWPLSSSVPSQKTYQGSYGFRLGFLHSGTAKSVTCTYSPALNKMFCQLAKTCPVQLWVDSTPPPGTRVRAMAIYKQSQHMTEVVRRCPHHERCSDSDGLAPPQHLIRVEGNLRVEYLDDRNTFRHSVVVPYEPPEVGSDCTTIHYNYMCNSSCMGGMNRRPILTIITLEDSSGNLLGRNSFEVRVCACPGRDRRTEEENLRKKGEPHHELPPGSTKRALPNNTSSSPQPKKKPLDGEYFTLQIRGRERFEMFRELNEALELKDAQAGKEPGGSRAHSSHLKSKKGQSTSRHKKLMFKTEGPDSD

`CCCCCC(C=O)=Cc1ccccc1`: the molecule was classed as inactive in experiment [1], in [2], in experiment [3], in experiment [4], in [5] and in experiment [6]. Besides, the result in [7] and in experiment [8] was inactive.

Turning to `CCOC(=O)c1ccc(N)cc1`, the molecule was classed as inactive in experiment [1], in [2], in experiment [3], in [4], in [5] and in experiment [7]. For the same molecule, in experiment [8], the result was inactive.

With `C#CC(C)(O)CC(C)C` (centres undefined), the result in experiment [1], in [2], in experiment [3], in experiment [4], in [7] and in experiment [9] was inactive.

Turning to `CC(C)(C)CC(C)(C)c1ccc(OCCOCC[N+](C)(C)Cc2ccccc2)cc1`, the AC50 – broadly, the concentration giving half of the maximal activity seen – is 44.9 µM (active) in experiment [1]; 37.1 µM (active) and 32.8 µM (active) in experiment [2]; 56.2 µM (active) and 34.8 µM (active) in experiment [3]; 61 µM (active) in experiment [5]; 33.7 µM (active) and 23 µM (active) in experiment [6]; 79.3 µM (active) and 36.8 µM (active) in experiment [7]. Further, the AC50 in experiment [8] is 70.9 µM (active) and 42.1 µM (active). The outcome in experiment [5] was inactive.

Consider `Nc1ccc(N)c2c1C(=O)c1ccccc1C2=O`, for which the result in experiment [1], in experiment [2], in experiment [5], in [6], in experiment [7] and in experiment [9] was inactive. The values for the AC50 in experiment [3] and in [8] were 7.9 µM (active) and 13 µM (active), respectively.

As to `CCCCCCCCCC(C)C=O` (centres undefined), the molecule was called inactive in experiment [1], in experiment [2], in experiment [3], in [4], in [5] and in [6]. The molecule was called inactive in experiment [9] and in [8].

Consider `NC(=S)NNC(N)=S`, for which the result in experiment [1], in [2], in experiment [3], in [5], in experiment [6] and in experiment [7] was inactive. Moreover, the outcome in [9] and in [8] was inactive.

Regarding `CCN(CCN)c1cccc(C)c1`, the outcome in [1], in experiment [2], in [3], in [4], in [6] and in experiment [9] was inactive.

Take `COc1cc([C@@H]2c3cc4c(cc3[C@@H](O[C@@H]3O[C@@H]5CO[C@@H](C)O[C@H]5[C@H](O)[C@H]3O)[C@H]3COC(=O)[C@H]23)OCO4)cc(OC)c1O`: the molecule was called inactive in experiment [1], in experiment [2], in [6] and in experiment [9]. Further, the AC50 in [3] is 1.36 µM (active) and 3.57 µM (active); in experiment [5], 852 nM (active) and 3.18 µM (active); in experiment [7], 2.56 µM (active) and 4.83 µM (active); in experiment [8], 6.18 µM (active) and 1.98 µM (active).

As for `CCCCCCCCCCCC(=O)OC[C@@H](O)[C@H]1OC[C@H](O)[C@H]1O`, the call in experiment [1], in experiment [2], in [3], in [4], in experiment [7] and in [9] was inactive. In addition, the outcome in experiment [8] was inactive.

For the molecule `CCCC(=O)OC(C)(C)Cc1ccccc1`, the outcome in experiment [1], in [2], in [3], in [4], in [6] and in [9] was inactive. The result in experiment [8] was inactive.

Turning to `CCC(C)=O`, the molecule was classed as inactive in experiment [1], in [2], in experiment [3], in experiment [4] and in [6].

For the molecule `O=[N+]([O-])c1ccc(O)cc1C(F)(F)F`, the call in experiment [1], in [2], in experiment [6] and in [9] was inactive. Moreover, the AC50 is 28.2 µM (active) in experiment [3], 42 µM (active) in experiment [5], 30.7 µM (active) in [7] and 45.6 µM (active) in [8].

Consider `CCOC(=O)CCc1ccccc1`, for which the molecule was called inactive in experiment [1], in experiment [2], in experiment [3], in experiment [4] and in experiment [9].

`Cc1ncc[nH]1`: the call in experiment [1], in [2], in experiment [3], in experiment [4], in [6] and in experiment [7] was inactive. For the same molecule, the outcome in experiment [8] was inactive.

For the molecule `OCc1ccc(Cl)cc1Cl`, the molecule was classed as inactive in [1], in experiment [2], in experiment [3], in [5], in experiment [6] and in experiment [7]. The result in experiment [9] and in experiment [8] was inactive.

On to `CC(=O)c1c(C)c([N+](=O)[O-])c(C(C)(C)C)c([N+](=O)[O-])c1C`, for which the call in [1], in experiment [2], in experiment [3], in experiment [4], in experiment [6] and in experiment [7] was inactive. The call in [9] and in [8] was inactive.

On to `CCCCCCOC(=O)CCC`, for which the molecule was classed as inactive in experiment [1], in experiment [2], in experiment [3], in experiment [4], in experiment [6] and in experiment [7]. In addition, in experiment [8], the outcome was inactive.

Turning to `C#CC(C)N(C)C(=O)Nc1ccc(Cl)cc1` (centres undefined), the molecule was called inactive in experiment [1], in experiment [2], in experiment [3], in experiment [5], in experiment [6] and in experiment [7]. In addition, the call in experiment [9] and in [8] was inactive.

Regarding `[Cl][Au]([Cl])[Cl]`, the result in experiment [1], in experiment [7] and in [9] was inactive. Besides, the AC50 was 45.6 µM (active) in experiment [2]; 74.1 µM (active) in experiment [3]; 75.1 µM (active) in [4]; 70.7 µM (active) in experiment [6]; 37.8 µM (active) in experiment [8].

In the case of `CCCC(C)=O`, the molecule was called inactive in [1], in [2], in experiment [3], in [5], in [6] and in experiment [7]. For the same molecule, the call in experiment [9] and in experiment [8] was inactive.

As for `CCC1(c2ccccc2)C(=O)NCNC1=O`, the call in experiment [1], in [2], in experiment [3], in experiment [4], in [5] and in experiment [6] was inactive. The molecule was called inactive in experiment [9] and in experiment [8].

On to `O=CCc1ccccc1`, for which the result in [1], in experiment [2], in experiment [3], in [4], in [5] and in experiment [6] was inactive. The outcome in [9] and in [8] was inactive.

Take `NC1CCCCC1N` (centres undefined): the outcome in experiment [1], in experiment [2], in experiment [3], in [4], in [6] and in experiment [7] was inactive. Also, the call in [9] and in [8] was inactive.

In the case of `COc1ccccc1[N+](=O)[O-]`, the result in experiment [1], in experiment [2], in experiment [3], in [4], in experiment [5] and in experiment [7] was inactive. Also, the outcome in [8] was inactive.

With `CCCCN(CCCC)C(=O)N(CCCC)CCCC`, the molecule was classed as inactive in experiment [1], in [2], in [3], in experiment [4], in experiment [5] and in experiment [7]. Moreover, the molecule was classed as inactive in [9] and in experiment [8].

In the case of `CC(=O)O[C@@H]1CC2CCC1(C)C2(C)C` (some centres undefined), the call in experiment [1], in experiment [2], in experiment [3], in experiment [4], in [9] and in experiment [8] was inactive.

`CC(C)=CCCC(C)CCOC=O` (centres undefined): the molecule was called inactive in experiment [1], in experiment [2], in experiment [3], in [6], in experiment [7] and in experiment [9]. The result in [8] was inactive. The AC50 in experiment [4] is 39.7 µM (active).

Consider `CCOC(=O)C1OC1c1ccccc1` (centres undefined), for which the result in experiment [1], in experiment [2], in experiment [3], in experiment [4], in experiment [5] and in [8] was inactive.

For `CCCOCCO`, the call in experiment [1], in experiment [2], in experiment [3], in experiment [4], in experiment [6] and in experiment [7] was inactive.

As for `CCCCCCOC(=O)C(C)C`, the outcome in experiment [1], in experiment [2], in [3], in [4], in [5] and in [8] was inactive.

Turning to `CC(=O)c1ccccn1`, the molecule was called inactive in experiment [1], in experiment [2], in experiment [3], in experiment [5], in experiment [6] and in experiment [7]. Moreover, in [9], the outcome was inactive.

In the case of `Cc1ccc2c(c1)C(=O)OC2=O`, the molecule was called inactive in experiment [1], in experiment [2], in experiment [3], in experiment [4], in experiment [6] and in experiment [7]. Besides, the call in experiment [9] and in experiment [8] was inactive.

On to `CCCCCc1ccco1`, for which the result in experiment [1], in [2], in experiment [3], in [6], in experiment [7] and in experiment [9] was inactive. In addition, the outcome in [8] was inactive. Also, the AC50 in experiment [4] was 58 µM (active).

In the case of `CCOc1ccc(NC(=O)CC(C)O)cc1` (centres undefined), the molecule was called inactive in [1], in [2], in experiment [3], in experiment [4], in experiment [6] and in [9]. Besides, the result in experiment [8] was inactive.
